A short description of assay [1]: Primary qHTS for small molecule stabilizers of the endoplasmic reticulum resident proteome: Secreted ER Calcium Modulated Protein (SERCaMP) assay (AID 1508630). Note: % is set by controls: 0 for no effect and ±100 for the full control effect. Summed up:
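The SH-SY5Y reporter protocol was run at 3 concentrations up to 38.3 uM (primary) or 11 concentrations (follow-up): 16 h compound, 100 nM thapsigargin for 4 h, then extracellular luciferase luminescence.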
In general terms: In qHTS, concentration-response curves come from the screen itself.

In assay [2] the target is Cytochrome P450 2D6 (Homo sapiens) (UniProt P10635). Nature of the assay: Cytochrome P450 family 2 subfamily D member 6 (CYP2D6) small molecule antagonists: luciferase biochemical (cell-free) qHTS assay (AID 1645840; active = well fitted curve in the direction sought with a large enough effect in the repeat runs; an effect the other way counts as inactive or inconclusive; note: nearly all actives have a fitted effect of over 55% in size; note: potency is the fitted concentration of half-maximal effect; for activity change, negative = inhibition: % is set by controls: 0 for no effect and ±100 for the full control effect). The procedure, abridged:
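P450-Glo CYP2D6 system: proluciferin substrate converted by enzyme to luciferin, read by luminescence proportional to activity. Enzyme-substrate mix with compound 10 min at room temperature, then NADPH regeneration 1 h before detection reagent.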

Assay [3] deals with Cytochrome P450 2C9 (Homo sapiens) (UniProt P11712). Nature of the assay: Cytochrome P450 family 2 subfamily C member 9 (CYP2C9) small molecule antagonists: luciferase biochemical (cell-free) qHTS assay (AID 1645842; active = well fitted curve in the direction sought with a large enough effect in the repeat runs; an effect the other way counts as inactive or inconclusive; note: nearly all actives have a fitted effect of over 55% in size; note: potency is the fitted concentration of half-maximal effect). The procedure, abridged:
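P450-Glo CYP2C9 system: proluciferin substrate with enzyme in mix containing 0.4% BSA, 10 min at room temperature, then NADPH regeneration solution added and incubated 1 h at 37C. Detection reagent stopped reaction; luminescence read after 20 min as RLU.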

The target in assay [4] is Papain (Carica papaya) (UniProt P00784). In words: Primary qHTS assay for inhibitors of the protease papain (AID 1645873).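 Note: papain turnover of Z-FR-AMC read as the AMC fluorescence gain over 10 min; % is set by controls: 0 for no effect and ±100 for the full control effect.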
Chain of Papain (Carica papaya) (P00784 whole entry, looked up): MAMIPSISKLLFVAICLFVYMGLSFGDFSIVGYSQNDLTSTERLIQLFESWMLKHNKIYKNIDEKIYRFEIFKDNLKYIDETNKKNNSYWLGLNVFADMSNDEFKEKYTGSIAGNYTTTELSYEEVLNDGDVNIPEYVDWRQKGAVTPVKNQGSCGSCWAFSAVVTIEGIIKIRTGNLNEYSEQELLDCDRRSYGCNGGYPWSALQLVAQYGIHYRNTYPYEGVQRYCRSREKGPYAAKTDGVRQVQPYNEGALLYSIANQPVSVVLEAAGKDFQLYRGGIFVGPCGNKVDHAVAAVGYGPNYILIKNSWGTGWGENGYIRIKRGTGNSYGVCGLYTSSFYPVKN
Assay [5] can be described thus: A High-Content qHTS Against Drug Library for the Identification of Small Molecules that Inhibit DYT1 Early Onset Primary Dystonia-Associated Cell Pathology (AID 1645839; calls by dose curve). Summed up: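 Cells were seeded and left for 24 h, then dosed with compound alongside tetracycline induction of mutant EGFP-TorsinA. They were incubated for 48 h, fixed in 4% paraformaldehyde, permeabilized and imaged for mislocalization (%pathology) and cell count.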

Assay [6] in a line: Primary qHTS for inhibitors of nuclear receptor binding SET domain protein 2 (NSD2) in an isogenic RCH-ACV NSD2 p.E1099K mutant (9B) (AID 1645876). Note: nearly all actives have a fitted effect of over 70% in size. Note: potency is the fitted concentration of half-maximal effect.
Assay [7] in a line: Primary qHTS for inhibitors of nuclear receptor binding SET domain protein 2 (NSD2) in an RCH-ACV wild type WT cells (2C) (AID 1645877). Note: nearly all actives have a fitted effect of over 70% in size. Note: potency is the fitted concentration of half-maximal effect.
Assay [8] addresses Cytochrome P450 3A4 (Homo sapiens) (UniProt P08684). In words: Cytochrome P450 family 3 subfamily A member 4 (CYP3A4) small molecule antagonists: luciferase qHTS assay (AID 1645841; active = well fitted curve in the direction sought with a large enough effect in the repeat runs; an effect the other way counts as inactive or inconclusive; note: nearly all actives have a fitted effect of over 45% in size). Summed up:
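P450-Glo CYP3A4 enzyme with proluciferin substrate preincubated 10 min with compound at room temperature, then NADPH regeneration 1 h. Luciferin detection reagent added for 20 min; luminescence recorded. Ketoconazole positive control.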

The target of assay [9] is Catechol O-methyltransferase (Homo sapiens) (UniProt P21964). Nature of the assay: Confirmatory Screen for Target Class Profiling of Small Molecule Inhibitors of Methyltransferases (AID 1745852; calls by dose curve). To be noted: MTase-Glo luminescence, SAH detection, recombinant enzyme; measured here: COMT max response; stronger effect = lower value.
Chain of Catechol O-methyltransferase (Homo sapiens) (P21964 whole entry, looked up): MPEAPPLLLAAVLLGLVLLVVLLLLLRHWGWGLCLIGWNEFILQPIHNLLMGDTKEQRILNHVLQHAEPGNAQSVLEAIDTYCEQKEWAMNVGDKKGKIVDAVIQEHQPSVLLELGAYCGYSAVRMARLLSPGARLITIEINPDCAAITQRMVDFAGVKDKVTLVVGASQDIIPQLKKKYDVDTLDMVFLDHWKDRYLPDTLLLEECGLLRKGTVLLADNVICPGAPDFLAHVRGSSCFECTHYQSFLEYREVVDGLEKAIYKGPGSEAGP
For assay [10], the target named is Guanidinoacetate N-methyltransferase (Homo sapiens) (UniProt Q14353). The description is as above. Conditions: MTase-Glo luminescence, SAH detection, recombinant enzyme; activity change, negative = inhibition: at 57.3 µM (top of the series).
The target in assay [11] is Nicotinamide N-methyltransferase (Homo sapiens) (UniProt P40261). The assay is described as above. Conditions: MTase-Glo luminescence, SAH detection, recombinant enzyme; measured here: NNMT max response; stronger effect = lower value.
Chain of Nicotinamide N-methyltransferase (Homo sapiens) (P40261 whole entry, looked up): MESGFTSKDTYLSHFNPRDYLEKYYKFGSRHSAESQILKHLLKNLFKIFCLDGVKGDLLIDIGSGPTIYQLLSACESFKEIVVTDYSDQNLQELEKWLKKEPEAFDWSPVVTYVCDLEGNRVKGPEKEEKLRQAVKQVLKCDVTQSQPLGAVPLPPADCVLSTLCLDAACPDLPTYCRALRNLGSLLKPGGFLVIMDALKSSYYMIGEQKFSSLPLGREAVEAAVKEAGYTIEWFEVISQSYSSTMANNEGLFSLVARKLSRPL
For assay [12], the target named is Phenylethanolamine N-methyltransferase (Homo sapiens) (UniProt P11086). The assay is described as above. To be noted: MTase-Glo luminescence, SAH detection, recombinant enzyme; measured here: PNMT max response; stronger effect = lower value.
Chain of Phenylethanolamine N-methyltransferase (Homo sapiens) (P11086 whole entry, looked up): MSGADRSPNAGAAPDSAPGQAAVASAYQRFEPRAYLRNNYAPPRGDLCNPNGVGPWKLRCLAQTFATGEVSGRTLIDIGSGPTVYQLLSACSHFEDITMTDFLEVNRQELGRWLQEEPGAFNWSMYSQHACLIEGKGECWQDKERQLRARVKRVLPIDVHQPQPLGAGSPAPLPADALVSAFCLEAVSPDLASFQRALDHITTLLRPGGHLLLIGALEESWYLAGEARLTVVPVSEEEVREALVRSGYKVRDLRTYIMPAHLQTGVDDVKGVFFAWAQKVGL
Assay [13] deals with Rap guanine nucleotide exchange factor 3 (Homo sapiens) (UniProt O95398). In words: Confirmatory qHTS for antagonist of cAMP-regulated guanine nucleotide exchange factor 3 (EPAC1) (AID 1645880).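 Note: plate controls were DMSO only for no effect and full effect of the ATA control for full effect; nearly all actives have a fitted effect of over 55% in size.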 Summed up:
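Released BODIPY-GDP fluoresces less than Rap1-bound BODIPY-GDP; the signal is followed at 480/540 nm at 5-min intervals over 30 min, after 5 min at room temperature. Reactions contain 100 nM EPAC1, 250 nM RAP1B-BODIPY-GDP and 50 uM GDP; results are normalized to ATA and DMSO.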

The target is the same in assay [14]. Nature of the assay: Confirmatory qHTS for agonist of cAMP-regulated guanine nucleotide exchange factor 3 (EPAC1) (AID 1645881).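 Note: EPAC1 catalysed release of BODIPY-GDP from Rap1B seen as fluorescence loss; 100% = effect of cAMP agonist control; nearly all actives have a fitted effect of over 75% in size.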
Assay [15] concerns the target Rap guanine nucleotide exchange factor 4 (Homo sapiens) (UniProt Q8WZA2). In words: Confirmatory qHTS for agonist of cAMP-regulated guanine nucleotide exchange factor 4 (EPAC2) (AID 1645884).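 Note: nucleotide exchange releases bodipy-GDP from Rap1 and this lowers its fluorescence; % is set by controls: 0 for no effect and ±100 for the full control effect; nearly all actives have a fitted effect of over 65% in size.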
The target is the same in assay [16]. Nature of the assay: Confirmatory qHTS for antagonist of cAMP-regulated guanine nucleotide exchange factor 4 (EPAC2) (AID 1645885). Note: % is set by controls: 0 for no effect and ±100 for the full control effect; nearly all actives have a fitted effect of over 25% in size.
Assay [17] can be described thus: NCATS anti-infectives library activity on HEK293 viability as a counter-qHTS vs the C. elegans viability qHTS (AID 1745854). Note: % is set by controls: 0 for no effect and ±100 for the full control effect. Summed up: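 Cytotoxicity counter-screen to a worm viability qHTS: CellTiter-Glo luminescence read 10 min after reagent addition. Compounds (final up to 41.7 uM, a 1:5 dilution series) incubated 24 hr at 37C with 1,500 HEK293 cells per well; digitonin control.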

The structures appear in SMILES notation. Values joined by “and” are separate entries in the source; they are usually repeats but may differ in a detail not shown here. Equal entries are not always repeated. Inconclusive results are not listed. Some compounds were tested as several samples or in several runs, with calls that do not always agree. Active and inactive are the calls of the source. Unless noted, calls come from the whole dose curve; as a rule, active = well fitted curve in the direction sought with a large enough effect; inconclusive = small, poorly fitted or top-dose-only effect, or another doubt; inactive = no such curve, though single readings can be large; an effect the other way counts as inactive or inconclusive.

Chain of Cytochrome P450 2D6 (Homo sapiens) (P10635 whole entry, looked up): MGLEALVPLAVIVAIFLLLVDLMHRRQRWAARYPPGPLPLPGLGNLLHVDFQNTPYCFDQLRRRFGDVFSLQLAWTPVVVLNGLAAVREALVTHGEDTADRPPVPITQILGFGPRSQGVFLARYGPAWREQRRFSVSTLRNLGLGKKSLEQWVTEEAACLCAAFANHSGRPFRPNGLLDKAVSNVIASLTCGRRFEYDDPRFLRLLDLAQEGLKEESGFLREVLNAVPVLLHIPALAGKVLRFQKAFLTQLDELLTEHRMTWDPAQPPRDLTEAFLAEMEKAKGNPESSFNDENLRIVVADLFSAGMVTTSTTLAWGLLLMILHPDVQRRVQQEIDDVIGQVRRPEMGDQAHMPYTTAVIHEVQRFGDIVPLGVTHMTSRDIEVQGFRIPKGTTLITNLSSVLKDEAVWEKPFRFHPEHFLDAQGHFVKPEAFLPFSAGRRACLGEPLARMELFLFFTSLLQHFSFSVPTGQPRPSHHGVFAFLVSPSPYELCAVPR
Chain of Cytochrome P450 2C9 (Homo sapiens) (P11712 whole entry, looked up): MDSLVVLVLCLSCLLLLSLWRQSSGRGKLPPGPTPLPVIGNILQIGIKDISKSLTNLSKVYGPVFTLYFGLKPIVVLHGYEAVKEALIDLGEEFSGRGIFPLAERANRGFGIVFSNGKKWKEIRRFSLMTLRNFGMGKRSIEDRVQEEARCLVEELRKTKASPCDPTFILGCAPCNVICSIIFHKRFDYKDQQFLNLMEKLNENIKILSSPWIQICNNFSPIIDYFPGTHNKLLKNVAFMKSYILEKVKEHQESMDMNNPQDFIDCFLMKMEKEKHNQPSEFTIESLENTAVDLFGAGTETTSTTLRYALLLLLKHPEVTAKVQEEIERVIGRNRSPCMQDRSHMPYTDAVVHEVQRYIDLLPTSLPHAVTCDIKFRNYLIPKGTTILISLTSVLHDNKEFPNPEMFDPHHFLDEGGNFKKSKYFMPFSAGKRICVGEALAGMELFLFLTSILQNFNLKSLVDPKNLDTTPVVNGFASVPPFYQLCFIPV
Chain of Rap guanine nucleotide exchange factor 4 (Homo sapiens) (Q8WZA2 whole entry, looked up): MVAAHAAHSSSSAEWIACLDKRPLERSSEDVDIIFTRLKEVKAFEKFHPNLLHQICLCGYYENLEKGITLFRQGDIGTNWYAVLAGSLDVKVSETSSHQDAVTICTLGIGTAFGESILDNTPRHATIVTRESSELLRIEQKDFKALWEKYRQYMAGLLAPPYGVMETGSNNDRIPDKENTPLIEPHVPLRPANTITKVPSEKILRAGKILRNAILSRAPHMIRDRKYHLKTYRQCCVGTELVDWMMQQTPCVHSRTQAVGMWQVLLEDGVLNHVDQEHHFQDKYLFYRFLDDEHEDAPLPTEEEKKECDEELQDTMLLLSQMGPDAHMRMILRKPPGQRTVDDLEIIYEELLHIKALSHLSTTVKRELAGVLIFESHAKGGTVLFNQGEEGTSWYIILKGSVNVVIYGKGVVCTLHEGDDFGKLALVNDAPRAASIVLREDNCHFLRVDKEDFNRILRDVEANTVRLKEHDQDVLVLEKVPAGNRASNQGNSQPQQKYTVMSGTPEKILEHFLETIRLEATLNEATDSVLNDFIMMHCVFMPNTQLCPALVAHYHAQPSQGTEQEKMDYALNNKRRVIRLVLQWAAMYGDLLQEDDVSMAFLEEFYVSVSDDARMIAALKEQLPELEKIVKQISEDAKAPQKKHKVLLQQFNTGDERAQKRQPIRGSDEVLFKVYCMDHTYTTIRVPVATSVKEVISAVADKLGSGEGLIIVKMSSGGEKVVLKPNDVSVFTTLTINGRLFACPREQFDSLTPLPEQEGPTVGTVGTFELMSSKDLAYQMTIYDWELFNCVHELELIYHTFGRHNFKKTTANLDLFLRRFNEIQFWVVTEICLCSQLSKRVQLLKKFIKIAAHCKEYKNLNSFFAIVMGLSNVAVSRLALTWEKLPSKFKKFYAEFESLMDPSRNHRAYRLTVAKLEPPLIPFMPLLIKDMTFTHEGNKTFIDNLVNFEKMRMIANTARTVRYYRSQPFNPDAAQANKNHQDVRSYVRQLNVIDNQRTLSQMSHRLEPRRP
Chain of Rap guanine nucleotide exchange factor 3 (Homo sapiens) (O95398 whole entry, looked up): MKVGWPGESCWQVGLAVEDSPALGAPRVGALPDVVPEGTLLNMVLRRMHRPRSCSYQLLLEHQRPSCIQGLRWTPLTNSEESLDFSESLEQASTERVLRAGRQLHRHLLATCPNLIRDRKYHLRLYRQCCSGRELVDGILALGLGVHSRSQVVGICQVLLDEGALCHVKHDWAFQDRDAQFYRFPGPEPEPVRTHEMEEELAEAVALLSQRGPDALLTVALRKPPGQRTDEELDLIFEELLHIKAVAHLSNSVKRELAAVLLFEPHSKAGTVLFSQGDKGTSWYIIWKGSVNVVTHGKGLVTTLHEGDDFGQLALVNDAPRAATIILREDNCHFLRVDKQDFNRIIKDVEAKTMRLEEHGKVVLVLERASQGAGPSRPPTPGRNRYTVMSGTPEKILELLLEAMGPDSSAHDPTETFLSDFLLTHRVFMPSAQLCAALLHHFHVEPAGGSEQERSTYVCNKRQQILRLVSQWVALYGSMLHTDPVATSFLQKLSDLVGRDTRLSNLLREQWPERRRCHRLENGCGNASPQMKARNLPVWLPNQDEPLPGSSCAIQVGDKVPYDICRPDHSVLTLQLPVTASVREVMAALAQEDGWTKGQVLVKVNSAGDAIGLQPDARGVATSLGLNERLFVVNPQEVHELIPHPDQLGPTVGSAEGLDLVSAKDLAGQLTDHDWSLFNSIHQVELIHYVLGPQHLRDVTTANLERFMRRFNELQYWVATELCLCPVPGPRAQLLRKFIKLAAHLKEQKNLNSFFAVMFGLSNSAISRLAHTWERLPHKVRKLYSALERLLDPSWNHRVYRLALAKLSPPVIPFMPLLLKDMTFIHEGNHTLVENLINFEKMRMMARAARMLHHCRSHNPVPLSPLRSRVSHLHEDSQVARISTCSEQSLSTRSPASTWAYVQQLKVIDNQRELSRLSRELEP
Chain of Cytochrome P450 3A4 (Homo sapiens) (P08684 whole entry, looked up): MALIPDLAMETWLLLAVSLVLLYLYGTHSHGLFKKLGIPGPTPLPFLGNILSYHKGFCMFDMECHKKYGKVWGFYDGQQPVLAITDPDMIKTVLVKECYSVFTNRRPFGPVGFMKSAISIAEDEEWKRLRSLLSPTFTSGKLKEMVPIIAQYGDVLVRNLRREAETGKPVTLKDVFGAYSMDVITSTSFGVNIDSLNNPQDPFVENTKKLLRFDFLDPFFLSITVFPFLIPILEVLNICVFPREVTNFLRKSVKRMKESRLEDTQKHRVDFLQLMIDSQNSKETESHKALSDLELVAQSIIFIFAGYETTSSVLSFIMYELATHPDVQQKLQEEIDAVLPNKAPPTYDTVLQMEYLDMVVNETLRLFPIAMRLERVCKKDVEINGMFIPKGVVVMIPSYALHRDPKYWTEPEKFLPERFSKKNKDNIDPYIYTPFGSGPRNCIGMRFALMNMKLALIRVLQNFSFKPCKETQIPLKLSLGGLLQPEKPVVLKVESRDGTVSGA

`CCN(CC)CC#CCOC(=O)C(O)(c1ccccc1)C1CCCCC1` (configuration not stated): the Potency entry in assay [1] and in assay [4] was “inactive” throughout. The figures for the Potency in [2] and in assay [3] were 3.01 µM (active) and 7.56 µM (active), respectively.

Regarding `CC(C)C1CCC(C(=O)N[C@H](Cc2ccccc2)C(=O)O)CC1` (some centres not stated), the Potency entry in [1], in assay [5], in assay [2], in assay [6] and in assay [7] was “inactive” throughout.

`Cc1ncc([N+](=O)[O-])n1CCO`: the Potency result in [1], in assay [2], in assay [3] and in [6] was “inactive” each time.

With `COC(c1ccccc1)(c1ccccc1)[C@H](Oc1nc(C)cc(C)n1)C(=O)O`, the Potency result in assay [1], in [2], in assay [3] and in assay [6] was “inactive” each time.

Turning to `CN1CCCC(n2nc(Cc3ccc(Cl)cc3)c3ccccc3c2=O)CC1` (configuration not stated), the Potency result in assay [1] and in assay [3] was “inactive” in each case. In assay [2], the Potency was 0.617 µM (active).

As for `C[C@]12C=CC(=O)C=C1CC[C@@H]1[C@@H]2C(=O)C[C@@]2(C)[C@H]1CC[C@]2(O)C(=O)CO`, the Potency entry in [1], in [5], in assay [6] and in assay [7] was “inactive” each time.

For the molecule `CC[C@H](NC(C)C)[C@H](O)c1ccc(O)c2[nH]c(=O)ccc12`, the Potency result in assay [1], in assay [5], in assay [6] and in assay [7] was “inactive” in each case.

On to `CC(C)OC(=O)C(C(=O)OC(C)C)=C1SC=CS1`, for which the Potency result in [1], in assay [5] and in [6] was “inactive” in each case.

As to `O=C(O)c1ccc(-n2nc(-c3ccccc3O)nc2-c2ccccc2O)cc1`, the Potency entry in assay [1], in assay [2] and in assay [3] was “inactive” each time. In assay [8], the outcome is “inactive”. Also, the Potency was 6.68 µM (active) and 4.17 µM (active) in assay [6]; 5.31 µM (active) and 4.17 µM (active) in [7].

On to `NC(=O)N1c2ccccc2CC(=O)c2ccccc21`, for which the Potency result in assay [1], in assay [2] and in assay [3] was “inactive” in each case.

For `CCCCCCNC(=O)n1cc(F)c(=O)[nH]c1=O`, the Potency entry in assay [1] and in assay [5] was “inactive” in each case. The Potency was 15.5 µM (active) in assay [2]; 8.41 µM (active) and 10.5 µM (active) in [6]; 7.5 µM (active) and 8.33 µM (active) in [7].

Turning to `CNS(=O)(=O)CCc1ccc2[nH]cc(C3CCN(C)CC3)c2c1`, the Potency result in [1], in [5], in [3], in [4], in [6] and in assay [7] was “inactive” in each case. Besides, the activity is -4.91% in assay [9], -12.2% in assay [11] and -2.32% in [12]. The activity change, negative = inhibition in [10] amounted to 2.91%.

With `Cc1cccc(N(C)C(=S)Oc2ccc3ccccc3c2)c1`, the Potency result in assay [1], in assay [5] and in assay [6] was “inactive” in each case. For the same molecule, the Potency in [3] was 11 µM (active); in assay [7] it was “inactive and 14.8 µM (active)”. Besides, the outcome in [13], in assay [14], in assay [15] and in assay [16] was “inactive” throughout.

As to `N=C(N)c1ccc(OCCCCCOc2ccc(C(=N)N)cc2)cc1`, the Potency entry in [1], in assay [5] and in assay [2] was “inactive” throughout. In addition, the Potency was 4.73 µM (active) and 3.72 µM (active) in assay [6]; 4.22 µM (active) and 4.68 µM (active) in [7].

As for `NC(=O)c1cccnc1`, the Potency result in assay [1], in [5], in assay [2], in [6] and in assay [7] was “inactive” each time.

For the molecule `CO[C@@]12[C@H](COC(N)=O)C3=C(C(=O)C(C)=C(N)C3=O)N1C[C@@H]1N[C@@H]12`, the Potency result in assay [1], in assay [3], in assay [6] and in [7] was “inactive” in each case. In addition, the Potency in [2] was 12.3 µM (active).

Regarding `COc1cccc(N(C)C(=S)Oc2ccc3c(c2)CCCC3)n1`, the Potency entry in assay [1], in [2], in assay [3], in assay [6] and in assay [7] was “inactive” each time.

For `Nc1[nH]c(=O)ncc1F`, the Potency entry in assay [1], in assay [2], in assay [3], in [6] and in [7] was “inactive” in each case.

For `CC(=O)[C@H]1CC[C@H]2[C@@H]3CC=C4C[C@@H](O)CC[C@]4(C)[C@H]3CC[C@]12C`, the Potency result in [1], in assay [2], in [3] and in assay [6] was “inactive” throughout.

For the molecule `N[C@@H](C(=O)N[C@@H]1C(=O)N2C(C(=O)O)=C(Cl)CS[C@H]12)c1ccccc1`, the Potency entry in assay [1] is “inactive”. Also, the activity change, negative = inhibition is 16.7% [at 11.5 µM] (inactive) in assay [2] and 11.4% [at 11.5 µM] (inactive) in assay [3]. For the same molecule, in assay [6], the outcome was “inactive [at 9.23 µM]”. Further, the activity change, negative = cell killing in assay [7] was -2.72% [at 9.23 µM] (inactive).

Take `CC(C)(C#N)c1cc(Cn2cncn2)cc(C(C)(C)C#N)c1`: the Potency entry in assay [1], in [2], in [6] and in assay [7] was “inactive” in each case.

For the molecule `Cc1cccc(Nc2ccncc2S(=O)(=O)NC(=O)NC(C)C)c1`, the Potency result in [1], in assay [2] and in assay [6] was “inactive” in each case.

For the molecule `CCC(C)(C)c1ccc(CC(C)CN2C[C@@H](C)O[C@@H](C)C2)cc1` (some centres not stated), the Potency entry in assay [1] and in [6] was “inactive” throughout. The Potency in assay [2] was 4.9 µM (active).

Take `CN(C)CCc1c[nH]c2ccc(CS(=O)(=O)N3CCCC3)cc12`: the Potency entry in assay [1], in [2], in assay [6] and in assay [7] was “inactive” each time.

`CC(=O)CC(c1ccccc1)c1c(O)c2ccccc2oc1=O` (configuration not stated): the Potency entry in assay [1], in assay [2], in assay [6] and in assay [7] was “inactive” each time.

Regarding `COc1ccc(-c2ccc3cc(C(=O)O)ccc3c2)cc1C12CC3CC(CC(C3)C1)C2`, the Potency result in assay [1], in assay [2], in assay [6] and in assay [7] was “inactive” in each case.

`CCN[C@H]1C[C@H](C)S(=O)(=O)c2sc(S(N)(=O)=O)cc21`: the Potency entry in assay [1], in assay [2], in assay [6], in assay [7] and in [17] was “inactive” throughout.

As for `Nc1nc(N)nc(-c2cc(Cl)ccc2Cl)n1`, the Potency entry in assay [1], in assay [2], in assay [3] and in [6] was “inactive” in each case.

As for `CN1CCN(c2c(F)cc3c(=O)c(C(=O)O)cn(CCF)c3c2F)CC1`, the Potency entry in assay [1], in [2] and in assay [6] was “inactive” each time.

The values are drawn from PubChem BioAssay (NCATS).
